From PubChem
IL-1B inflam inh = inhibitors of inflammasome signaling (IL-1 beta secretion). THP-1 LPS/ATP IL-1B secretion, AlphaLISA, 16 h; stronger effect = lower value. activity change, % at 57.5 µM. hit rate 4.7% among 360,000; in the data active = activity change below about -50%; inconclusive = mostly about -30% to -49%
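Secreted IL-1B measured by AlphaLISA bead assay after 16 h compound exposure of THP-1 cells; compounds (final up to 57.5 uM) added 1 h before LPS (250 ng/mL) and ATP (1.25 mM) stimulation; lower signal means less secretion.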
HT1080-NT tox = kills 2HG-producing HT-1080-NT fibrosarcoma cells; HT-1080-NT fibrosarcoma viability, CellTiter-Glo ATP luminescence, 48 h; Potency, µM (doses to about 46.1 µM), for the others: at the top dose activity, negative = less viability, hits mostly cytotoxic; hit rate 1.6% among 360,000;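 also: NT is the 2HG producing partner of a matched IDH1 knockdown line; potency is read from the fitted curve at half-maximal effect; 0% = DMSO-treated cells and -100% = media-only wells without cells; nearly all actives have a fitted effect of over 55% in size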
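Luminescent CellTiter-Glo readout after 48 hours of compound exposure at 37 degrees C defined viability of HT-1080-NT cells. Activity was normalized to DMSO wells and cell-free media wells; concentration-response curves were fitted and assigned curve classes.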
KB-V1 MDR tox = KB-V1 MDR subline cytotoxicity; Potency, µM (titrated, usually from 46.1 µM), actives largely listed as cytotoxic; hit rate 3.4% among 400,000; KB-V1 MDR cells viability, CellTiter-Glo, 72 h; also: potency is read from the fitted curve at half-maximal effect; nearly all actives have a fitted effect of over 60% in size
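Luminescent ATP read-out (CellTiter-Glo, 10 min) measures survival of drug-selected KB-V1 MDR cells after 72 h, 37 degrees C compound exposure. Medium: phenol-red-free DMEM, 10% FBS. Values from fitted concentration-response curves.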
HT1080 IDH1KD tx = kills HT-1080 cells with IDH1 knockdown; HT-1080 IDH1 knockdown viability, ATP luminescence, 48 h; hit rate 2% among 360,000; AID 686971; Potency, µM (top dose mostly 46.1 µM), for inactives: at the top dose activity, negative = toxicity, usual class: cytotoxic;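 also: potency is read from the fitted curve at half-maximal effect; 0% = DMSO wells and -100% = cell-free medium wells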
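IDH1KD HT-1080 cells, 750/well, RPMI + 5% FBS; compound pinned after 2 h settling; 48 h, 37 °C; CellTiter-Glo luminescence; % activity normalised to DMSO and no-cell wells; curves fitted, classed by r2 and efficacy.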
KB-3-1 tox = kills parental KB-3-1 adenocarcinoma cells | Potency, µM (series often up to 46.1 µM), hits mostly cytotoxic | KB-3-1 viability, CellTiter-Glo ATP luminescence, 72 h | hit rate 1.4% among 400,000; also: potency is read from the fitted curve at half-maximal effect; nearly all actives have a fitted effect of over 60% in size
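Cells are dispensed, compounds pinned in, plates held at 37 °C for 72 h, then CellTiter-Glo is added and luminescence read after 10 minutes. Cell line: parental KB-3-1 in phenol-red-free DMEM, 10% FBS.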
Active calls of the source: *; i = inactive; ? = inconclusive; · = no result shown. In the library only some 8.8% were active in any assay of this set; here they are far more common. Unless noted, calls follow the shape of the dose curve; as a rule, active = well fitted curve in the direction sought with a large enough effect; inconclusive = small, poorly fitted or top-dose-only effect, or another doubt; inactive = no such curve, though single readings can be large; an effect the other way counts as inactive or inconclusive. Unless noted, % is scaled to controls: 0 for no effect and ±100 for the full control effect.

SMILES | IL-1B inflam inh | HT1080-NT tox | KB-V1 MDR tox | HT1080 IDH1KD tx | KB-3-1 tox
Cn1c(NCCCN2CCOCC2)nc2c1c(=O)n(Cc1ccc(Cl)c(Cl)c1)c(=O)n2C | -23 | ? | 15µM* | ? | i
COc1ccc(CCn2c(=N)c(C(=O)NCc3ccco3)cc3c(=O)n4ccccc4nc32)cc1OC | ? | 0% | i | -3% | i
Cc1ccc(-c2nc3ccc(Br)cn3c2Cc2cccc(Cl)c2)cc1 | 59 | ? | i | ? | ?
Cc1cccc(/C=C2\Oc3cc(OS(C)(=O)=O)ccc3C2=O)c1 | -56* | ? | i | -23% | i
CCN(CC)S(=O)(=O)c1ccc(Cl)c(NC(=O)COC(=O)c2cccn2C)c1 | ? | ? | 15µM* | ? | i
CCCCN1CC(COCc2ccccc2)Oc2cccc(OCCN3C(=O)[C@@H]4[C@H](C3=O)C3C=C[C@H]4C3)c2S1(=O)=O (stereo partly drawn) | 9 | ? | 15µM* | -30% | ?
COc1ccc(C(=O)NCc2ccc3c(c2)CCN3C(=O)c2ccncc2)cc1 | · | · | i | · | i
Cc1c(Cl)cccc1NS(=O)(=O)c1cc2c(cc1F)NC(=O)CC2 | · | · | i | · | i
O=c1c2cc(NC(=S)NC3CC3)ccc2nc2n1CCCCC2 | 0 | 2% | i | -3% | i
Oc1ccc(-c2csc(-c3cccnc3)n2)c(O)c1 | ? | ? | ? | -19% | 5.8µM*
CC1(C)CC(NC(=O)C(Cl)(Cl)Cl)CC(C)(C)N1 | -21 | 1% | i | 13% | i
COc1ccc(CN2CCc3c([nH]c4ccccc34)C2)cc1Br | -19 | -15% | i | -18% | i
Cc1ccc(C(=O)c2cnc3cc4c(cc3c2S(=O)(=O)c2ccccc2)OCCO4)cc1 | -79* | -24% | 16µM* | -27% | ?
Cc1cc(O)c(C(=O)/C=C/c2ccc(Cl)cc2)c(=O)o1 | ? | 0% | ? | 7% | 16µM*
COc1cccc(-c2cc(C(F)(F)F)n3nc(C)c(-c4ccccc4)c3n2)c1 | · | · | i | · | i
Cn1c2ccccc2c(=O)c2ccc(C#CC3(O)CCCCC3)cc21 | -54* | ? | ? | ? | ?
Nc1c(C(=O)CSc2nccn2-c2cccc(F)c2)c(=O)[nH]c(=O)n1C1CC1 | 27 | -2% | i | 3% | i
c1ccc(-c2cc3c(N4CCCCC4)ncnc3s2)cc1 | -15 | 1% | i | 5% | i
Cc1ccc(O)c(NC(=O)c2cc([N+](=O)[O-])ccc2Cl)c1 | -97* | -16% | i | ? | i
O=C(NCCc1csc2nc(-c3ccccc3F)nn12)C(=O)Nc1cc(F)ccc1F | · | · | i | · | i
CCOC(=O)c1c(C)n(C)c2ccc(OC)c(NC(=O)CCN3CCSCC3)c12 | 29 | 1% | 13µM* | 9% | i
C=CCSc1cc(C)nc2c(-c3ccccc3)cnn12 | 31 | -16% | 8.2µM* | -16% | ?
Cc1[nH]n(C)c(=O)c1[N+](=O)[O-] | -1 | 3% | i | -4% | i
O=C(CN1CCOCC1)N1c2ccccc2Sc2ccccc21 | 19 | -2% | i | 2% | i
COc1ccc2c(c1)CCc1c(C(=O)NCCN3CCOCC3)noc1-2 | 0 | -2% | 12µM* | -22% | i
SMILES | IL-1B inflam inh | HT1080-NT tox | KB-V1 MDR tox | HT1080 IDH1KD tx | KB-3-1 tox
CCOC(=O)c1ccc(NC(=O)Nc2ccn(C)n2)cc1 | -10 | 2% | 16µM* | ? | i
Cc1nnc(SCc2cccc3ccccc23)s1 | · | -7% | i | -7% | i
CC1=C(C(N)=O)C(c2cccs2)NC(=O)N1 (stereo not drawn) | 14 | 7% | i | 4% | i
COc1ccc(S(=O)(=O)N2CCOCC2)cc1NC(=O)COc1ccc(C(C)=O)cc1OC | -7 | 10% | i | 9% | i
CCOc1ccc(Cc2c(Cl)nc(SC)nc2N(C)C)cc1 | 0 | ? | 12µM* | ? | 12µM*
O=S(=O)(Nc1cccc(C(F)(F)F)c1)c1ccc(NS(=O)(=O)c2ccc3c(c2)OCCO3)cc1 | · | · | i | · | i
Cc1ccc(NC(=O)CCN2CCN(C/C=C/c3ccccc3)CC2)cc1C | -53* | -5% | 3.3µM* | -14% | i
CCCOc1ccc(NC2=CC(=O)CC(C)(C)C2)cc1 | 3 | 1% | i | 2% | i
Cc1ccc(C)c(NC(=O)COC(=O)c2cccc3c2C(=O)c2ccccc2C3=O)c1 | 5 | -1% | 15µM* | -7% | ?
O=C(CCc1nc2ccccc2[nH]1)Nc1ccc(F)cc1 | -2 | 24% | 12µM* | 0% | i
Cc1ccc(-c2nn(-c3cccc(F)c3)cc2CN(Cc2nccn2C)C(C)C)o1 | -96* | -20% | ? | ? | i
CCC(=O)N1CCN(c2ccnc3cc(Cl)ccc23)CC1 | -8 | -8% | i | 2% | i
COc1ccc2nc3cccc(OC)c3nc2c1 | 0 | 2% | i | -2% | i
COc1ccc2cc3cc(C(=O)NCCc4ccc(OC)c(OC)c4)oc3nc2c1 | ? | -23% | ? | -19% | i
COc1ccc(-c2[nH]ncc2/C=N\NC(=O)c2ccc(C(C)(C)C)cc2)cc1OC | 0 | -41% | i | ? | i
c1ccc2oc(C3=NNC(=NC4CC4)SC3)cc2c1 | -17 | -2% | i | -5% | 9.2µM*
CNc1nc(-c2c[nH]c3ccccc23)cs1 | ? | ? | i | ? | i
c1ccc(NC2=NCCN2CC2CCC2)cc1 | 21 | 6% | ? | 5% | i
Cc1nnc(-c2cccc(Br)c2)c2cn(-c3cccc(Br)c3)nc12 | 0 | -11% | 9.2µM* | -28% | ?
CCc1ccc(OS(=O)(=O)c2cn(C)c(=O)n(C)c2=O)cc1 | -4 | 2% | i | 14% | i
C/C=C/c1ccc(OC)c(OC(C)=O)c1 | 12 | 6% | i | 1% | i
O=C(NNc1ccccc1)OCc1ccccc1 | -18 | ? | i | 3.3µM* | i
Cc1ccc(-c2nc(NCCN(C)C)c3ccccc3n2)cc1 | -95* | ? | ? | 21µM* | ?
O=S(=O)(c1ccc(Cl)cc1)N1CCC2(CC1)CO2 | -57* | 2% | i | -5% | i
COc1ccc(-c2ccc(C(=O)NCc3cccs3)c3occc23)c(C)c1 | -23 | ? | ? | ? | i
O=C(Nc1nc2ccc(C(=O)N3CCCCC3)cc2s1)C1CCCCC1 | 49 | ? | 3.7µM* | ? | 5.8µM*
